Results from the supplement of paper PMC4206461.
Unmarked numbers belong to inactive results.

Tested on: Pseudomonas aeruginosa PA14 wild type
Experiment: respiration area under curve with compound as sole nitrogen source, 24 h (OmniLog AUC (arbitrary units)); higher = more respiration / better utilisation as nitrogen source, active = 2000 or more
Procedure: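 Biolog Phenotype MicroArray plates PM6-PM8: each di/tripeptide is the sole nitrogen source (IF-0 medium with succinate/ferric citrate and dye mix A). Tetrazolium reduction was read in the OmniLog every 15 min for 24 h at 37°C and summarised as area under the respiration curve (arbitrary units). The paper counts values below 2000 as no respiration and above 8000 as solid respiration. Replicate datasets are averaged.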

Compound	respiration area under curve
CC(C)C[C@H](NC(=O)[C@@H](N)C(C)C)C(=O)O (plate: PM7)	9770 (active)
C[C@@H](O)[C@H](N)C(=O)N[C@@H](CC(=O)O)C(=O)O (plate: PM8)	5680 (active)
CC(C)C(NC(=O)C1CCCN1)C(=O)O (stereo not given) (plate: PM8)	7080 (active)
C[C@H](N)C(=O)N[C@@H](CCC(=O)O)C(=O)O (plate: PM6)	7840 (active)
CC[C@H](C)[C@H](NC(=O)[C@@H](N)C(C)C)C(=O)O (plate: PM7)	9390 (active)
N[C@@H](Cc1ccccc1)C(=O)N[C@@H](CO)C(=O)O (plate: PM7)	7630 (active)
CC(C)C[C@H](N)C(=O)NCC(=O)NCC(=O)O (plate: PM8)	10400 (active)
CC(C)C[C@H](NC(=O)[C@@H]1CCCN1)C(=O)O (plate: PM7)	7810 (active)
NCC(=O)N[C@@H](Cc1c[nH]c2ccccc12)C(=O)O (plate: PM6)	755
NC(=O)C[C@H](N)C(=O)N[C@@H](CCC(=O)O)C(=O)O (plate: PM6)	5930 (active)
CC(C)[C@H](N)C(=O)N[C@@H](CC(=O)O)C(=O)O (plate: PM7)	8160 (active)
CSCC[C@H](NC(=O)[C@@H](N)[C@@H](C)O)C(=O)O (plate: PM7)	4960 (active)
C[C@H](N)C(=O)N[C@@H](Cc1ccc(O)cc1)C(=O)O (plate: PM6)	6830 (active)
C[C@H](N)C(=O)N[C@@H](CO)C(=O)O (plate: PM6)	9550 (active)
C[C@@H](O)[C@H](N)C(=O)N1CCC[C@H]1C(=O)O (plate: PM7)	13000 (active)
NCC(=O)N[C@H](CC(=O)O)C(=O)O (plate: PM8)	0.2
CC[C@H](C)[C@H](NC(=O)[C@@H](N)CCCN=C(N)N)C(=O)O (plate: PM6)	9540 (active)
CSCC[C@H](NC(=O)CN)C(=O)O (plate: PM6)	327
C[C@H](N)C(=O)N1CCC[C@H]1C(=O)O (plate: PM6)	12000 (active)
CC[C@H](C)[C@H](N)C(=O)N[C@@H](Cc1ccccc1)C(=O)O (plate: PM6)	2830 (active)

Compound	respiration area under curve
CSCC[C@H](N)C(=O)N[C@@H](CCC(N)=O)C(=O)O (plate: PM7)	9160 (active)
CC[C@H](C)[C@H](NC(=O)[C@@H](N)CC(C)C)C(=O)O (plate: PM6)	6260 (active)
CC(C)[C@H](N)C(=O)N[C@@H](CCC(N)=O)C(=O)O (plate: PM8)	9290 (active)
C[C@H](NC(=O)[C@@H](N)CO)C(=O)O (plate: PM7)	10900 (active)
C[C@@H](O)[C@H](N)C(=O)N[C@@H](Cc1ccccc1)C(=O)O (plate: PM8)	8640 (active)
C[C@H](N)C(=O)N[C@@H](C)C(=O)N[C@@H](C)C(=O)O (plate: PM8)	10400 (active)
CC(C)C[C@H](N)C(=O)N[C@@H](CC(N)=O)C(=O)O (plate: PM8)	12400 (active)
N[C@@H](Cc1ccc(O)cc1)C(=O)NCC(=O)O (plate: PM7)	9630 (active)
N[C@@H](Cc1ccccc1)C(=O)N1CCC[C@H]1C(=O)O (plate: PM7)	11400 (active)
NCC(=O)N[C@H](CO)C(=O)O (plate: PM8)	641
C[C@@H](N)C(=O)NCC(=O)O (plate: PM8)	6030 (active)
NC(Cc1c[nH]c2ccccc12)C(=O)NC(Cc1ccccc1)C(=O)O (stereo not given) (plate: PM7)	547
N[C@@H](CCC(=O)O)C(=O)N[C@@H](Cc1ccc(O)cc1)C(=O)O (plate: PM6)	1140
NC(=O)CC[C@H](NC(=O)[C@@H](N)CO)C(=O)O (plate: PM8)	9860 (active)
O=C(O)[C@H](CO)NC(=O)[C@@H]1CCCN1 (plate: PM8)	8750 (active)
CC(C)C[C@H](NC(=O)CN)C(=O)O (plate: PM6)	1880
CSCC[C@H](N)C(=O)N[C@@H](Cc1ccc(O)cc1)C(=O)O (plate: PM8)	1560
N[C@@H](CCC(=O)O)C(=O)N[C@@H](CCC(=O)O)C(=O)O (plate: PM6)	248
CC(C)[C@H](N)C(=O)N[C@@H](Cc1ccc(O)cc1)C(=O)N[C@H](C(=O)O)C(C)C (plate: PM8)	8370 (active)
N[C@@H](CO)C(=O)NCC(=O)O (plate: PM7)	8430 (active)
